# Experimental data taken from PubChem BioAssay AID504834 (National Center for Advancing Translational Sciences (NCATS), 2011).
# In all, about 320,000 compounds went through this assay and about 22,000 (6.9%) were called active. Another 27% or so got no clear call; they are omitted. Many of the other results were omitted from the sample, so actives are more common in it than they were. Unmarked numbers belong to inactive results. Calls come from the whole dose curve; as a rule, active = well fitted inhibition curve with a large enough effect; inconclusive = small, poorly fitted or top-dose-only effect, or another doubt; inactive = no such curve, though single readings can be large or run the other way.
# Assay: Primary qHTS for delayed death inhibitors of the malarial parasite plastid, 96 hour incubation
# Conditions: P. falciparum luciferase reporter growth; series mostly up to 28.7 µM; activity change, negative = inhibition: at the top concentration
# How it was run: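 Erythrocytes infected with luciferase-expressing P. falciparum were dispensed at 2% hematocrit and 0.05% parasitemia (final), then incubated with compounds 96 hours at 37 C in 5% CO2. Luminescence after detection reagent addition reported growth.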
# % is set by controls: 0 for no effect and ±100 for the full control effect; potency is the fitted concentration of half-maximal effect.
Structure (SMILES),"activity change, negative = inhibition",Potency
CC(C)Oc1ccc(CN2CCC(n3nccc3NC(=O)c3cccnc3)CC2)cc1,-17.2%,–
O=S(=O)(Nc1ccccc1Cl)c1cccc2nsnc12,-16.2%,–
COc1ccc(Cl)cc1NC(=O)CN(C)CC(=O)Nc1ccc2c(c1)OCO2,-0.297%,–
O=C(O)CCCN1C(=O)C2C3c4ccccc4C(c4ccccc43)[C@@H]2C1=O (some centres not stated),9.24%,–
CC(C)(C)NC(=O)NCc1ccco1,24.3%,–
COC(=O)[C@H](CC(C)C)NC(=O)N1CCCCC1C (some centres not stated),-9.64%,–
CCOc1ccccc1NC(=O)Cn1ncc2ccc([N+](=O)[O-])cc21,0.0479%,–
CC(C)Cc1nnc(NC(=O)CN2C(=O)NC3(CCCCC3)C2=O)s1,-3.02%,–
CCC1CCCCN1C(=S)Nc1ccc(S(=O)(=O)Nc2ncccn2)cc1 (configuration not stated),–,10.4 µM (active)
O=C(NCc1ccccc1)C1=C[C@H](C2CC2)C[C@H](OCc2ccc(CO)cc2)O1,-19.2%,–
O=C(Cc1nc2ccccc2[nH]c1=O)c1ccc(Cl)cc1,141%,–
CC1C(=O)Nc2ccc(S(=O)(=O)N3CCN(c4ccccc4F)CC3)cc2NC1=O (configuration not stated),0.196%,–
CS(=O)(=O)Nc1ccccc1N=C(c1ccccc1)c1ccccc1,3.7%,–
Cc1cccc(C2C3=C(CCCC3=O)N=C3c4ccccc4C(=O)C32)c1 (configuration not stated),-12.5%,–
CN(CC(=O)Nc1ccc(Cl)cc1)C(=O)CNC(=O)c1ccc2ccccc2c1,34.5%,–
COc1cccc2cc(C(N)=O)/c(=N\NC(=O)c3ccccc3)oc12,-23.7%,–
O=C(Nc1nnc(C2CC2)s1)c1ccccn1,–,10.4 µM (active)
OC(CNCc1ccc(Cl)c(Cl)c1)c1ccccc1 (configuration not stated),1.84%,–
Cc1ccc(NS(=O)(=O)c2ccc3c(c2)CC(=O)N3)cc1Cl,14%,–
COc1ccc(NS(=O)(=O)c2ccc(C)c(C(=O)NNC(=O)c3csc(N4CCOCC4)n3)c2)cc1,-1.4%,–
COc1ccc(CN(C)C(=O)c2cc(-c3ccc(C)cc3C)nc3ccccc23)c(OC)c1OC,–,13.1 µM (active)
CN(c1ccccc1)S(=O)(=O)c1cccc(C(=O)NNC(=O)c2ccncc2)c1,36%,–
Cc1cc([N+](=O)[O-])c(-c2ccc(/C=N/n3cnnc3)o2)cc1Cl,7.67%,–
CCN(CC(=O)Nc1ccc(NC(C)=O)cc1)C(=O)C1CC(=O)N(Cc2ccc(C)cc2)C1 (configuration not stated),-14.4%,–
O=C(NCc1cccnc1)c1ccccc1NC(=O)c1c(F)cccc1F,1.54%,–
CC(C)C[C@H](NC(=O)[C@@H]1O[C@H]1C(=O)O)C(=O)NCCCCN=C(N)N,–,3.29 µM (active)

Structure (SMILES),"activity change, negative = inhibition",Potency
CCCn1c(C2CCCN2c2nc(-c3ccc(C)cc3)cs2)nc2cc(Cl)c(N3CCCCC3)cc21 (configuration not stated),–,3.29 µM (active)
CCC(CC)c1nnc(NC(=O)C2=COCCO2)s1,65.7%,–
COc1cc(OC)cc(C(=O)Nc2ccc(S(=O)(=O)Nc3cc(C)on3)cc2)c1,-24.9%,–
Cc1nnc(SCCCn2c(N3CCCCC3)nc3c2c(=O)[nH]c(=O)n3C)s1,–,2.08 µM (active)
COc1ccc(C23NCCN2C(=O)c2ccccc23)cc1 (configuration not stated),22.2%,–
COc1ccc([C@H]2CC(=O)C=C(/C=C/c3ccccc3)C2)cc1,39.1%,–
Cn1ncc2c(N3CCCCC3)nc(NCCCO)nc21,60.5%,–
COc1ccc(-c2[nH]ncc2CN(Cc2nccn2C)C(C)C)cc1F,-16.8%,–
COc1cccc(NC(=O)CN(C)C(=O)CSCc2nc3scc(-c4cccs4)c3c(=O)[nH]2)c1,28.3%,–
C[C@H](NC(=O)c1nc[nH]c1C(=O)NCC(=O)OC(C)(C)C)C(=O)OCc1ccccc1,63%,–
COc1ccccc1-n1nnnc1SCC(=O)NC(=O)Cc1ccccc1,4.3%,–
CN1CCN(c2ccc(NC(=O)c3ccccc3)cc2)CC1,29.1%,–
CCCOc1ccc(Cc2c(O)nc(SC)[nH]c2=O)cc1C,-14.5%,–
Cc1ccc2nc(SCC(=O)Nc3cccc4ccccc34)nc(=O)n2c1,9.87%,–
COc1cc(NC(=O)NCC2CCN(Cc3ccc(C)cc3)CC2)cc(OC)c1OC,–,10.4 µM (active)
COc1ccc(-c2noc(CNC(=O)C(C)Oc3ccccc3)n2)cc1 (configuration not stated),–,13.1 µM (active)
Cc1cn([C@H]2CC(F)[C@@H](CO)O2)c(=O)[nH]c1=O (some centres not stated),0.0378%,–
C/C=C/c1ccc(OCCCCN2CCC(C)CC2)c(OC)c1,–,5.22 µM (active)
CCOc1cccc(SCc2noc(C(=O)NC(C)C)c2C(=O)O)c1,72.9%,–
COc1ccccc1CNC(=O)C1CCN(S(=O)(=O)c2ccc3c(c2)CC(C)N3C(=O)C2CC2)CC1 (configuration not stated),3.97%,–
CCC(=O)c1cc(F)ccc1OCC(=O)Nc1ccc2c(c1)OCCO2,-52.7%,–
CCOc1c(Nc2cccc(Cl)c2)c(=O)c1=O,–,11.7 µM (active)
COc1ccc(CNC(=O)C2CC(c3ccc(C(F)(F)F)cc3)=NO2)cc1 (configuration not stated),61.6%,–
Cc1cc(N2CCN(c3ccccc3)CC2)nc(N2CCOCC2)n1,-12%,–
CCCOc1cccc(C(=O)NCCCNC(=O)c2cccnc2)c1,95.6%,–
CCOc1ccccc1Nc1ccc2nonc2c1[N+](=O)[O-],17.1%,–
